# Hit rate of the full screen: of about 310,000 compounds, about 14,000 (4.5%) showed an effect of 50% or more. Effects have a minus sign here. This is one part of a sample in which strong results are shown more often than they occur.
# Biological target: human ether-à-go-go-related gene (hERG) potassium channel (human, UniProt Q12809)
# Experiment: primary screen, population patch clamp on CHO cells stably expressing hERG; higher = less effect of the substance
# 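Also: peak tail current of the secondary pulse compared with the same well before compound.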
# human ether-à-go-go-related gene (hERG) potassium channel, sequence (Q12809 whole entry, looked up): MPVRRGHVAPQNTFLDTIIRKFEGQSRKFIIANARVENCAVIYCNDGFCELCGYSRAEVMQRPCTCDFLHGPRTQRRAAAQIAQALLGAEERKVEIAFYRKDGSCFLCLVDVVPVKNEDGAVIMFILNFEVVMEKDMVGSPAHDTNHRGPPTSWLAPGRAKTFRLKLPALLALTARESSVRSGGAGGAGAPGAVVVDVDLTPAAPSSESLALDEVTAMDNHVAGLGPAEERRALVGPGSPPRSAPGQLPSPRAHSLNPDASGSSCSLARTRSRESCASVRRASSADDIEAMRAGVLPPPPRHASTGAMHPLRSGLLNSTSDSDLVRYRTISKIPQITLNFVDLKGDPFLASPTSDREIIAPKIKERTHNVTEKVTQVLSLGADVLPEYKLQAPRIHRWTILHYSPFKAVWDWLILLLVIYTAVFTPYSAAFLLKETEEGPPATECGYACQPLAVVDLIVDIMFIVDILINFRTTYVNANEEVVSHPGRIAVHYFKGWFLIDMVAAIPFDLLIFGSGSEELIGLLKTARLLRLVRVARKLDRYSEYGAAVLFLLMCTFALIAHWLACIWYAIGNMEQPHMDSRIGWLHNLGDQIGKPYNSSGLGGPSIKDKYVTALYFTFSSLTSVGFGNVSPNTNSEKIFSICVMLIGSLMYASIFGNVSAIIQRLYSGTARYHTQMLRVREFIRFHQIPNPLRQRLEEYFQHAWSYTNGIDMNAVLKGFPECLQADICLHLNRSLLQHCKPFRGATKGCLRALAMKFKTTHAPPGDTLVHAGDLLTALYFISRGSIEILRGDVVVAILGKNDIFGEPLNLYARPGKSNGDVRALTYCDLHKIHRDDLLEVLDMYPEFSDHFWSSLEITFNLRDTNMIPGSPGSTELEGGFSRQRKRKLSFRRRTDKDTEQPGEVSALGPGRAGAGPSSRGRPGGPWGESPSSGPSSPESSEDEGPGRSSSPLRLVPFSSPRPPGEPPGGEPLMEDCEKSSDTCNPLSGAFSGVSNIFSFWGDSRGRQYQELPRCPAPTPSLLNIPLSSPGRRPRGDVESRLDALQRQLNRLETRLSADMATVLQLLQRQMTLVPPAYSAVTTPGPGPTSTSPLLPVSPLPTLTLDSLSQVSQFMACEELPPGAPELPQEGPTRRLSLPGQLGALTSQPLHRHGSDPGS
row,Structure (SMILES),"hERG current change (%, negative = inhibition) at 10uM [%]"
1,Cc1cc(C)cc(N(CC(=O)N2CCOCC2)S(=O)(=O)c2ccccc2)c1,-56.1
2,CCOC(=O)N1CCC(N2Cc3cccc(C(=O)NCc4ccccn4)c3C2=O)CC1,-34.5
3,Cc1ccc2c(c1)nnn2C1CCN(C(=O)C2CCCCC2)CC1,-31.3
4,O=C(Nc1c(F)cc(F)cc1Br)c1cc(S(=O)(=O)N2CCN(c3ccccn3)CC2)ccc1F,-15.9
5,O=C(CSc1ccc2nnc(-c3cccnc3)n2n1)Nc1ccc(F)cc1F,-21.5
6,Cc1cnc(NC2=NCCC2)s1,5.05
7,CCN(CCCNC(=O)Cn1ncc2c([nH]c3ccc(C)cc32)c1=O)Cc1ccccc1,-58.5
8,CN1CCN(c2ccc(S(=O)(=O)N3CCCCC3)cc2NC(=O)Cc2ccc(Cl)cc2)CC1,-72
9,Cc1nc(SCC(=O)Nc2cccc(C(=O)O)c2)n[nH]1,24.9
10,Cc1ccccc1NC(=S)N(CCN(C)C)C(C)c1ccco1 (centres unmarked),-12.1
11,CC1CC(c2ccccc2)n2nc(N3C(=O)c4ccccc4C3=O)nc2N1 (centres unmarked),12.4
12,O=[N+]([O-])c1ccc(N2CCN(c3ccc(F)cc3)CC2)cc1,-17.9
13,COCCN1Cc2cc3cc(C)ccc3nc2SC1=Nc1ccc(OC)cc1,7.73
14,O=C(CC1SC(=Nc2ccc(OC(F)F)cc2)N(CCN2CCOCC2)C1=O)Nc1ccc(F)cc1F (centres unmarked),-82.9
15,O=C(Nc1nc2ccccc2[nH]1)c1ccc(Cl)c(S(=O)(=O)N2CCCC2)c1,-9.28
16,Cc1ccc(NC(=O)/C(=C/c2cccs2)NC(=O)c2ccco2)c(C)c1,-9.56
17,O=C(NC1CCN(C(=S)Nc2ccc(F)cc2)CC1)c1ccco1,-39
18,Nc1c(C(=O)NC2CCCCC2)nsc1C(=O)OCC(=O)NC1CCCCC1,12.5
19,CCCN(CCC(=O)Nc1cc(OC)cc(OC)c1)CC1CC1.Cl,-12.1
20,O=C(c1cncc(Br)c1)N1CCN(c2ccc(N3CCOCC3)nn2)CC1,-2.06
21,CCC(Cc1ccccc1)NC(=O)/C=C/c1ccco1 (centres unmarked),9.2

row,Structure (SMILES),"hERG current change (%, negative = inhibition) at 10uM [%]"
1,CCN(CC)c1ccc(C(=O)OCC(=O)Nc2ccc3[nH]c(=O)[nH]c3c2)cc1,5.58
2,Cc1ccc(CNC(=O)C2CCC(=O)N(CCc3ccc(Cl)cc3)C2)cc1 (centres unmarked),-40.2
3,Cl.NS(=O)(=O)c1ccc(CCNCc2cccnc2)cc1,18.4
4,CCOc1ccc(NC(=O)[C@@H]2CCCN2C(=O)c2cccs2)cc1S(=O)(=O)N1CCCCC1,10.5
5,O=C(NC1CCN(C(=S)NCc2ccco2)CC1)c1ccc(F)cc1,-51.6
6,CN(CCc1cnn(C)c1)Cc1cn[nH]c1-c1ccc(-c2ccccc2)cc1,-66.6
7,NNc1nc(-c2ccccc2)c2cc(Cl)ccc2n1,-11.3
8,CCCCN(C(=O)CSc1nnnn1C)C1CCS(=O)(=O)C1 (centres unmarked),-28.1
9,COc1ccc(CN2CCn3ncc(C(=O)Nc4cccc(C)c4)c3C2=O)cc1,6.5
10,CC(=O)N1c2ccc(S(=O)(=O)N3CCC(C(=O)Nc4cc(C)cc(C)c4)CC3)cc2CC1C (centres unmarked),2
11,O=C(NCCNS(=O)(=O)c1ccccc1)c1ccc([N+](=O)[O-])cc1,-12
12,CCN1C(=O)NC(=O)/C(=C\c2ccc(N3CCOCC3)cc2OC)C1=O,13.7
13,CCC1(CC)NC(=O)N(CC(=O)OC(C)C(=O)Nc2ccc(Cl)cn2)C1=O (centres unmarked),-51.7
14,CC(=O)N(CCC(Cc1ccccc1)c1ccco1)Cc1ccco1 (centres unmarked),-28.4
15,CCOC(=O)c1c(C)nsc1NC(=O)c1ccco1,-4.79
16,O=C(NC1CCCN(Cc2ccc(Cl)cc2)C1)c1cccc(N2CCCC2=O)c1 (centres unmarked),-14.8
17,COc1ccc2cc(-c3[nH]ncc3CN3C[C@@H]4CCC[C@H]3C4)ccc2c1,-58.7
18,COc1ccc(C2=NOC(Cn3nc(C(=O)NCc4ccc(OC(F)(F)F)cc4)cc3-c3ccccc3)C2)cc1 (centres unmarked),-3.95
19,CN(CCNC(=O)c1ccc(CS(=O)(=O)c2c(Cl)cccc2Cl)o1)CCc1ccccc1,-70
20,C=CCNc1nc(Nc2ccc([N+](=O)[O-])cc2)nc(N2CCCC2)n1,-23.8
21,CCCCN(C(=O)c1ccc([N+](=O)[O-])s1)c1c(N)n(CC(C)C)c(=O)[nH]c1=O,5.29

row,Structure (SMILES),"hERG current change (%, negative = inhibition) at 10uM [%]"
1,Cc1ccc(-c2nc(P(=O)(c3ccccc3)c3ccccc3)c(N3CCOCC3)o2)cc1,-38.3
2,Nn1c(SCc2cccc(F)c2)nnc1-c1cccnc1,9.33
3,Cc1ccc(Nc2nc(N)nc(CN3CCN(c4ccccc4F)CC3)n2)cc1,-67.4
4,CCn1ccnc1CN(C)C(=O)C1CCC(=O)N(Cc2cccc(F)c2)C1 (centres unmarked),-11.9
5,O=C(CN1CCSCC1)N/N=C/c1ccccc1F,0.735
6,CN(C)CCCNC(=S)N(Cc1cccs1)Cc1cc2cc3c(cc2[nH]c1=O)OCCO3,6.79
7,Cc1cc(C)nc(OC(C(=O)O)C(OCCc2ccccc2)(c2ccccc2)c2ccccc2)n1 (centres unmarked),16.3
8,CC1(C)COC(/C=C/c2ccc([N+](=O)[O-])cc2)=N1,-26.1
9,CC(=O)Nc1ccc2nc(CN3CCN(Cc4ccc(F)cc4)C(CCO)C3)ccc2c1 (centres unmarked),-28.8
10,COc1ccc2oc(C(=O)N3CCc4ccccc43)c(C)c2c1,15.1
11,CCN(CC)CCCNC(=O)c1nn(-c2cccc(OC)c2)c(=O)c2ccccc12,-70.6
12,CCCCSc1nnc([C@@H]2CCCN2C(=O)OC(C)(C)C)o1,-12.2
13,CCn1c(SCC(=O)N/N=C/C(C)=C/c2ccco2)nnc1-c1ccccc1,-55.1
14,CCOc1ccccc1C1CC(c2cccc(NS(C)(=O)=O)c2)=NN1C(=O)c1ccccc1 (centres unmarked),-38.1
15,Cc1ccc(S(=O)(=O)N2[C@@H](c3ccc(Cl)cc3)C(C(=O)O)=CC[C@H]2c2ccc(Cl)c(Cl)c2)cc1,11.1
16,COc1ccc(C(=O)N2CCC(N3CCN(c4ccccc4)CC3)CC2)cc1.O=C(O)C(=O)O,-57.6
17,CC(C)c1cc(-c2cc(-c3ccccc3)on2)nc(NC2CCCC2)n1,6.4
18,CC(=O)C(Sc1ccc2nnc(-c3cccnc3)n2n1)C(C)=O,-2.29
19,CCOC(=O)N1CCC(NC(=O)C2CCCN(Cc3nc(-c4cccc(Cl)c4)oc3C)C2)CC1 (centres unmarked),-72.2
20,O=C(c1cn[nH]c1)c1cc(F)ccc1O,-2.62
21,Cc1nn(-c2cc(N3CCOCC3)ccc2N)c(=O)c2ccccc12,0.574

row,Structure (SMILES),"hERG current change (%, negative = inhibition) at 10uM [%]"
1,CN1CCN(c2ccc([N+](=O)[O-])c(Sc3nc4ccccc4[nH]3)c2)CC1,-19.7
2,COc1cc(NC(=O)c2ccnnc2)cc(C(=O)Nc2cccc(C(F)(F)F)c2)c1,-52.8
3,COc1ccc(C(=O)c2oc3ccccc3c2NC(C)=O)cc1,0.829
4,O=C(Nc1ccc(F)cc1)N(CCCN1CCOCC1)Cc1cc2cc3c(cc2[nH]c1=O)OCO3,-49.3
5,O=C(O)CCN1CCc2ccccc2C1c1ccncc1 (centres unmarked),13.2
6,Cc1cccc([C@@H]2C[C@H]3CN(Cc4cccc(Cl)c4)C(=O)[C@]34CCCN24)n1,-55
7,CN(CCNC(=O)C1CCCN(c2ncnc3c2nc2n3CCCCC2)C1)Cc1ccccc1 (centres unmarked),-29.1
8,CCN(CC)S(=O)(=O)c1ccc2c(c1)N(CC(=O)NCCc1ccc(S(N)(=O)=O)cc1)C(=O)CO2,-1.7
9,COC(=O)C1=C(C)NC2=C(C(=O)CC(C)(C)C2)C1c1cnn(C)c1C (centres unmarked),15.6
10,CSCCC(NC(=O)c1ccco1)C(=O)NCC(c1ccccc1)N(C)C (centres unmarked),-9.02
11,N#Cc1ccc(OCC(=O)N(C2CCCCC2)C2CCS(=O)(=O)C2)cc1 (centres unmarked),-50.1
12,Cn1c(=O)cc(OCC(=O)N2CCCc3ccccc32)c2ccccc21,-3.03
13,FC(F)(F)c1cc(-c2ccco2)nc(N2CCN(c3ccccc3)CC2)n1,1.67
14,O=C(O)C(=O)O.O=[N+]([O-])c1ccc(OCCCCN2CCc3ccccc3C2)cc1,-76.3
15,COc1ccc(S(=O)(=O)N2CCN(C(=S)Nc3ccc(S(N)(=O)=O)cc3)CC2)cc1,15.7
16,Cc1cc(C(=O)NC2CC2)c2ccccc2n1,19.9
17,O=C(NCc1nc2ccccc2[nH]1)C1=C[C@H](c2ccccc2)C[C@H](OCc2ccc(CO)cc2)O1,-13.6
18,COc1ccc(C(=O)c2c(C)oc3ccc(O)c(CN4CCOCC4)c23)cc1,-29.5
19,N=c1c(-c2nc3ccccc3[nH]2)cc(C(=O)c2ccco2)nn1-c1ccccc1,-59.5
20,CC(C)C(c1nnnn1C1CCCCC1)N1CCc2ccccc2C1 (centres unmarked),2.91

# — PMC4336329 (PLoS ONE, 2015)
